Screening data from PubChem BioAssay.
MEKK3 PB1 HTS: raises or lowers MEK5 binding to the human MEKK3 PB1 domain; bead-based flow cytometry, Alexa488-MEK5 binding to MEKK3; actives lie on both sides; 0 = blocked by unlabeled MEK5, 100 = vehicle; Q99759; actives 1.4% (n = 290,000); binding response (% of control), % at 10 µM;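 active means binding response more than 3 SD above or below the average of its plate-row segment, actives on both sides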;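 further: Alexa488 bead fluorescence after subtracting the streptavidin-only scavenger bead signal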
MEKK2 WT-MEK5: raises or lowers MEK5 binding to wildtype human MEKK2 PB1 domain; actives 1.1% (n = 290,000); bead flow cytometry, Alexa488-MEK5 binding to MEKK2 WT; actives lie on both sides; AID 1531; binding response (% of control), % at 10 µM; in the data active means binding response below about 67% or above about 130%
MEKK2 mut-MEK5: signal of MEK5 binding to mutant human MEKK2 PB1 domain; percent response, % at 10 µM; actives 0.35% (n = 290,000); bead flow cytometry, Alexa488-MEK5 binding to MEKK2 mutant; in the data active means percent response above about 24%, passing the limit was not always enough
B2AR ag: agonists of human beta-2 adrenergic receptor inducing internalization. Am2.2-beta2AR cells, FAP receptor internalization, flow cytometry. actives 0.43% (n = 340,000). response, % (concentration not given with the values). P07550. AID 504454;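 active means response above a set limit, near 3 SD of response in nonfluorescent compounds, cut at about 42% in these data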
GRK2 aptamer HTS: human GRK2 inhibition via aptamer displacement. P25098. bead flow cytometry, FAM-aptamer displacement from GRK2. inhibition of aptamer binding, % at 10 µM. actives 0.59% (n = 330,000);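 active means inhibition of aptamer binding above 40%, roughly 3 SD of noise, on plates passing a quality check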;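 further: median bead fluorescence of bound FAM aptamer so fluorescent compounds give negative values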
Target sequence (P25098 whole entry, looked up): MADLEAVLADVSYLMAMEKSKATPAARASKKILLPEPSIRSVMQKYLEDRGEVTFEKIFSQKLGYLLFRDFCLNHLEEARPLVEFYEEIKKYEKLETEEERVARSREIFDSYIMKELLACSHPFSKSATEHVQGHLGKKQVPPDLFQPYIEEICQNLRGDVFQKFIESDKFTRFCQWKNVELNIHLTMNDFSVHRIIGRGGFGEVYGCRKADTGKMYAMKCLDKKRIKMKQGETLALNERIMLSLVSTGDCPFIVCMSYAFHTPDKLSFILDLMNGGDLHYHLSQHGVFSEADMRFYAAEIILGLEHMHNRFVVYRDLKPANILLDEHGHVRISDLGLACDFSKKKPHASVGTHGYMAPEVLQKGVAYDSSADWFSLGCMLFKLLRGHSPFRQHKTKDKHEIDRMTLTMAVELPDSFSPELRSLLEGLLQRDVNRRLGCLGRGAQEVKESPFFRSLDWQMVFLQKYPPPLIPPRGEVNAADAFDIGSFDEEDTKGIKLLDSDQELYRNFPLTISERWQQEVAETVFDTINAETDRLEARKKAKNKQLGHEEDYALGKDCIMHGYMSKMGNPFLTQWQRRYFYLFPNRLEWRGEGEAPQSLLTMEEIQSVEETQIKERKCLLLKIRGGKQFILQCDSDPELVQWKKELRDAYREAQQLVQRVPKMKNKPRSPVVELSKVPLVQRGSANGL
Active calls of the source: *; . = no result shown; [ ] = another dose, or the depositor's remark. Shown are actives, neighbours in structure and some others; about 2.9% of the full set was active somewhere.

SMILES	MEKK3 PB1 HTS	MEKK2 WT-MEK5	MEKK2 mut-MEK5	B2AR ag	GRK2 aptamer HTS
Cc1ccc(N2C(=O)c3ccccc3C2=O)nc1	105.0	107.0	10.0	-10.9	2.0
CCCCC(=O)N/N=C/c1ccc(Sc2cccc3cccnc23)o1	.	.	.	48.8*	1.0
CCOC(=O)c1ccc(Nc2ncnc3c2cnn3C)cc1	93.0	93.0	-5.0	-8.5	3.0
N#C/C(=C\c1ccc(OC(=O)c2ccc(Cl)s2)cc1)c1nc2ccccc2[nH]1	102.0	105.0	1.0	-27.1	81.0*
O=S(=O)(c1cccc(NC(=S)N2CCN(c3cccc(Cl)c3)CC2)c1)C(F)F	134.0*	117.0	2.0	2.0	3.0
Cc1cc(C)c(S(=O)(=O)/N=C2/C=C(Sc3ncn[nH]3)C(=O)c3ccccc32)cc1C	99.0	97.0	0.0	48.7*	6.0
CCN1CCN(c2cc(C)c3cc(NC(=S)NCc4cccs4)ccc3n2)CC1	89.0	133.0	4.0	-7.0	0.0
CC(=O)OC(C(=O)NC1CCCCC1)c1ccccc1Cl (configuration not stated)	97.0	101.0	-4.0	-3.0	1.0
COc1ccc(C(=O)c2ccc(Cl)c([N+](=O)[O-])c2)cc1	103.0	108.0	0.0	47.8*	5.0
c1cc(SC2CCCCC2)cc(-c2nc3cnccn3c2NC2CCCCC2)c1	.	.	.	50.2*	0.0
C[C@@]12C(=O)OC(=O)[C@]1(C)C1CCC2O1	.	.	.	80.6*	0.0
COc1ccc(Cl)cc1NC(=O)c1nnn(CC(=O)Nc2ccc3c(c2)OCO3)c1N	98.0	99.0	-2.0	-10.9	3.0
COc1ccc(-c2cc(=O)oc3cc(OC(C)C(=O)NCc4ccccn4)ccc23)cc1 (configuration not stated)	99.0	105.0	4.0	-19.3	2.0
COc1ccc(NC(=O)CN(C)S(=O)(=O)c2cnc[nH]2)cc1Cl	105.0	111.0	2.0	4.5	1.0
C#CCOCCOCCOCCNc1nc(N2CCN(C(=O)CCCCCCCCCCNC(=O)[C@@H](CCSC)n3cc(CCO)nn3)CC2)nc(N2CCN(C(=O)CCCCCCCCCCNC(=O)[C@H]([C@@H](C)CC)n3cc(CCCCN=C(N)N)nn3)CC2)n1	.	.	.	78.0*	0.0
O=C(OCC(=O)N1CCC(Cc2ccccc2)CC1)c1cc(Br)ccc1O	.	.	.	-3.5	1.0
CCN(C(=O)COC(=O)/C=C/c1ccco1)C1CCCCC1	.	.	.	-1.9	49.0*
CC(c1ccco1)N(C(=O)c1ccc(F)cc1)c1ccccn1 (configuration not stated)	111.0	107.0	-1.0	0.2	2.0
Cc1ccc(NC(=O)CN(C)S(=O)(=O)c2cccc3cccnc23)cc1	107.0	108.0	5.0	-4.2	3.0
O=C1ON=C(c2ccccc2)/C1=C/c1ccc(O)cc1	110.0	107.0	3.0	46.6*	2.0
C=CCNc1nc(S(=O)Cc2ccc(C)cc2)nc2c1CCCC2 (configuration not stated)	103.0	97.0	-5.0	52.5*	3.0
Cc1cc(C)nc(NS(=O)(=O)c2ccccc2)n1	104.0	100.0	1.0	2.9	0.0
Cc1ccc(NC(=O)C2=C(c3ccccc3)S(=O)(=O)CCS2(=O)=O)cc1	96.0	93.0	-11.0	53.1*	3.0
CCOC(=O)N/N=C/c1cn(CCCOc2ccc(C)cc2)c2ccccc12	109.0	99.0	-1.0	71.0*	2.0
O=C(N/N=C/c1cc(Br)ccc1O)C(=O)Nc1ccccc1OC(F)(F)C(F)F	103.0	104.0	2.0	2.7	0.0
SMILES	MEKK3 PB1 HTS	MEKK2 WT-MEK5	MEKK2 mut-MEK5	B2AR ag	GRK2 aptamer HTS
COc1cc(/C=C2/C(=O)ON=C2c2ccccc2)ccc1O	98.0	95.0	-2.0	42.2*	0.0
Cc1c(-c2ccccc2)[n+](=O)c(-c2ccc(Br)cc2)c(C)n1[O-]	91.0	90.0	-5.0	-11.6	0.0
CCOC(=O)/C=C(\C)Sc1cc(O)c2ccccc2c1O	97.0	91.0	1.0	45.9*	.
CCOC(=O)c1ccc(NC(=O)Cn2c(-c3nonc3N)nc3ccccc32)cc1	103.0	93.0	-2.0	2.2	0.0
COc1ccccc1NC(=O)C(C)OC(=O)C1CC(=O)N(c2ccc3c(c2)OCCO3)C1 (configuration not stated)	103.0	106.0	6.0	1.4	0.0
COc1ccc2[nH]c(=O)c(CN(C(=O)c3cccnc3)c3ccc(C)cc3C)cc2c1	102.0	-3.0*	4.0	-3.5	1.0
Cc1ccccc1CN1N=C(/C=C/c2ccccc2)CCC1=O	86.0	81.0	-15.0	48.1*	1.0
C=CC[C@@H](CC(=O)N[C@H](CO)Cc1ccccc1)C(=O)NC[C@H](OC(=O)[C@@H](CC=C)Cc1ccc(F)cc1)c1ccccc1	.	.	.	-1.5	0.0
O=C(/C=C/Nc1ccc(Nc2ccccc2)cc1)c1cccs1	106.0	112.0	4.0	49.7*	.
C/C(=N/Nc1ncc(Br)cn1)c1ccc(Br)cc1	103.0	-2.0*	-3.0	-20.2	0.0
C#CCOCCOCCOCCNc1nc(N2CCN(C(=O)C(Cc3cc4ccccc4[nH]3)n3cc(C(N)Cc4ccc(O)cc4)nn3)CC2)nc(N2CCN(C(=O)C(CCC(=O)O)n3cc(C(N)C(C)CC)nn3)CC2)n1 (configuration not stated)	.	.	.	6.8	2.0
COc1ccc(NC(=O)N2c3ccccc3CC2C)cc1OC (configuration not stated)	102.0	100.0	-1.0	-0.1	0.0
CCOC(=O)c1c(S(=O)(=O)N(C)Cc2ccco2)c(C)n(C)c1C	30.0*[inhibitor]	43.0*[inhibitor]	-53.0	2.1	1.0
O=C(/C=C/c1cccc(O)c1)c1ccc(N2CCOCC2)cc1	85.0	-4.0*	-15.0	8.2	1.0
O=C(CNC(=O)c1ccccc1)Nc1cccc(C(F)(F)F)c1	93.0	43.0*[inhibitor]	-115.0	-3.5	0.0
Cn1ncc2c(O/N=C(\N)c3ccc(C(C)(C)C)cc3)ncnc21	107.0	105.0	10.0	49.0*	1.0
COc1ccccc1NC(=O)C[n+]1ccccc1C	96.0	98.0	0.0	-5.2	2.0
COc1ccc(S(=O)(=O)NCc2ccco2)cc1C(=O)N1CCOCC1	97.0	99.0	-6.0	3.0	0.0
CC[C@@H](C(=O)[C@@H](C)[C@@H](O)[C@H](C)CCc1ccc(C)c(O)c1C(=O)O)[C@H]1O[C@](CC)([C@H]2CC[C@](O)(CC)[C@H](C)O2)C[C@@H]1C	101.0	93.0	3.0	86.0*	0.0
Cc1ccc(S(=O)(=O)N2N=C3CCCCC3C2(O)C(F)(F)F)cc1 (configuration not stated)	113.0	107.0	-1.0	-1.1	0.0
CCOc1ccc(NC(=S)NCCCc2ccccc2)cc1	104.0	89.0	4.0	0.3	0.0
NC(=O)C(c1ccccc1)c1ncc(C(F)(F)F)cc1Cl (configuration not stated)	96.0	93.0	-2.0	11.3	0.0
Cn1c(=O)c2ncn(CC(=O)N/N=C/C=C/c3ccccc3)c2n(C)c1=O	107.0	91.0	-9.0	-5.5	0.0
COc1ccc2c(c1)/C(=C\c1cccc(/C=C3/C(=O)Nc4ccc(OC)cc43)n1)C(=O)N2	.	.	.	92.9*	.
CSc1nnc(-c2cccc(NC(=S)NN)c2)o1	100.0	95.0	-10.0	73.7*	0.0
